# Measurements as given in ChEMBL document CHEMBL1157539, “Thousands of chemical starting points for antimalarial lead identification” (Nature, 2010).
# System: Plasmodium falciparum
# Experiment: GSK_TCMDC: Inhibition of Plasmodium falciparum 3D7 in whole red blood cells, using parasite LDH activity as an index of growth. Test compounds present at 2uM
# Assay type: functional
row,Compound,Inhibition
1,O=C(Nc1ccccc1)Nc1cccc(-c2nn3c(OCCN4CCCC4)cccc3c2-c2ccncc2)c1,100%
2,COc1ccc2ncc(F)c([C@H](O)CN3CCC(NCc4ccc5c(c4)NC(=O)CO5)CC3)c2c1.Cl,100%
3,CS(=O)(=O)CCNCc1nc(-c2ccc3ncnc(Nc4ccc(OCc5cccc(F)c5)c(Cl)c4)c3c2)cs1.Cl,98%
4,Cc1ccc(-n2c(Cc3cccc4ccccc34)nnc2SCCC#N)c(C)c1,95%
5,Cc1cc(N[C@@H](Cc2ccccc2)C(=O)NC2CCCC2)nc(NCCOc2ccccc2)n1.O=C(O)C(F)(F)F,98%
6,O=C(NC1CC1)c1cnc(N2CCC(COc3cccc(F)c3)CC2)c(Cl)c1,89%
7,C=C[C@]1(C)C[C@@H](OC(=O)c2cncn(COC)c2=O)[C@]2(C)[C@H](C)CC[C@]3(CCC(=O)[C@H]32)[C@@H](C)[C@@H]1O,96%
8,O=C(Nc1cccc(CN2CCCN(Cc3ccc4c(c3)OCO4)CC2)c1)c1ccc2ccccc2c1.O=C(O)C(F)(F)F,86%
9,Cc1cnc(NCC2CCCCC2)nc1N[C@@H](CC(C)C)C(=O)Nc1ccccc1.O=C(O)C(F)(F)F,96%
10,COc1cc(CCNc2nc(NCc3cccc4ccccc34)nc(N3CCC(N)CC3)n2)ccc1O.O=C(O)C(F)(F)F,100%
11,CCCCC(N)COc1cccc2c(-c3ccncc3)c(-c3cccc(NC(=O)Nc4ccccc4)c3)nn12 (centres undefined),100%
12,COc1ccc(CN(C)CC(O)COc2ccc(NC(=O)c3cccc4c(=O)c5cccc(OC)c5[nH]c34)cc2)cc1OC (centres undefined),93%
13,CCCN(Cc1ccc(OCC)cc1)Cc1cc(=O)c2cc(Cl)ccc2[nH]1,82%
14,COc1ccc(CNCc2ccc(-c3ccc(-c4nc5cc(C(F)(F)F)ccc5[nH]4)s3)cc2)cc1.O=C(O)C(F)(F)F,100%
15,CN1CCC(C(=O)N(Cc2ccc(-c3ccc(CNCCc4ccc(S(C)(=O)=O)cc4)cn3)cc2)C2Cc3ccccc3C2)CC1.O=C(O)C(F)(F)F,98%
16,Oc1cccc(-c2cnc3ccc(NCc4ccc(F)cc4)nn23)c1,91%
17,CN(C)/C(=N/C(=N)NCc1ccc(Cl)c(Cl)c1)NCCCCCCN/C(=N\C(=N)NCc1ccc(Cl)c(Cl)c1)N(C)C,93%

row,Compound,Inhibition
1,CC(=O)Nc1nc(C(=O)Nc2ccc(-c3ccc(-c4nc5cc(F)ccc5[nH]4)cc3)cc2)cs1,100%
2,COc1ccc(CCNC(=O)c2cc(C)ccc2O)cc1-c1ccc(C(C)(C)C)cc1,97%
3,CNCc1ccc2nc(-c3coc(Cc4cc(Cl)ccc4OCC(C)C)n3)[nH]c2c1.Cl,100%
4,O=C1C(c2ccccc2)=C(Nc2ccc(Cl)cc2)c2ccccc21,91%
5,CC(C)(C)SCC(O)Cn1c2ccc(Br)cc2c2cc(Br)ccc21 (centres undefined),87%
6,COc1ccc(CN(C)CCCCc2ccc(NC(=O)COc3cccc4sc5ccccc5c(=O)c34)cc2)cc1OC.O=C(O)C(=O)O,100%
7,Clc1ccc2nnc(-c3c(Cl)cccc3Cl)n2n1,96%
8,Cc1cc(=O)c(-c2ccc(Oc3ccc(Cl)cc3Cl)cc2)c(C)[nH]1,93%
9,O=C(Nc1ccsc1)Nc1cccc(-c2cccc(-c3nc4cc(C(F)(F)F)ccc4[nH]3)c2)c1,100%
10,CCCCN(Cc1cc(Cl)c(OCC)c(OC)c1)c1ccc(C(O)(C(F)(F)F)C(F)(F)F)cc1.O=C(O)C(F)(F)F,92%
11,CC(C)CN1CCCN(Cc2cccc(NC(=O)c3ccc(-c4ccccc4)cc3)c2)CC1.O=C(O)C(F)(F)F,99%
12,COc1ccccc1N1CCN(CCCCNC(=O)c2ccc(NC(=O)c3ccc4ccccc4c3)cc2)CC1,97%
13,Cc1ccccc1C1CCN(C2CCC(NC(=O)/C=C/c3cc(F)cc(F)c3)CC2)CC1 (centres undefined),99%
14,CN1CCN(c2ccnc3ccc(NC(=O)Nc4ccc(-c5ccccc5)cc4)cc23)CC1,99%
15,CCN(CC)CCN(Cc1ccc(-c2ccc(C(F)(F)F)cc2)cc1)C(=O)Cn1c(CCc2ccc(F)cc2)nc(=O)c2sccc21.O=C(O)C(O)C(O)C(=O)O,99%
16,COc1ccc(CN(C)CCCc2ccc(NC(=O)Cc3ccc4nc(-c5ccccc5)ccc4c3)cc2)cc1OC,98%
17,CCC(C)NC(=O)Nc1ccc(-c2cccc(-c3nc4cc(C(F)(F)F)ccc4[nH]3)c2)cc1 (centres undefined),97%
